# Laboratory results: PubChem BioAssay (NCATS)
# Records with an inconclusive call do not appear. Entries that show only a call come without a potency. Values without a mark were called inactive. Calls of active or inactive are those of the source. Calls follow the shape of the dose curve; as a rule, active = well fitted curve in the direction sought with a large enough effect; inconclusive = small, poorly fitted or top-dose-only effect, or another doubt; inactive = no such curve, though single readings can be large; an effect the other way counts as inactive or inconclusive.
# Assay: BET inhibitor-based combinations targeting novel dependencies in MECOM-rearranged (r) AML: HNT-34 cell line (AID 2202234); also: nearly all actives have a fitted effect of over 35% in size
# Conditions: HNT-34 AML viability, CellTiter-Glo luminescence, 48 h; series mostly up to 46 µM
# In short: (§1)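 Normalized to DMSO and empty-well controls, the luminescence data from CellTiter-Glo after 48 hr drug exposure were fitted across 11 concentrations. Reported metrics are area under the dose-response curve and its Z-transformed form.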
# Potency is read from the fitted curve at half-maximal effect.
row,Structure (SMILES),Potency
1,COc1cc(NC(=O)c2ccc(-c3ccc(Cl)cc3)o2)cc(OC)c1,inactive
2,OC[C@@H](O)[C@@H](O)[C@H](O)[C@@H](O)CO,inactive
3,CC(C)(C)COc1ccc(-n2cc(C(=O)O)cn2)cc1C#N,inactive
4,C1CCC(C(CC2CCCCN2)C2CCCCC2)CC1 (centres undefined),7.42 µM (active)
5,CC(C)C(C)C=CC(C)C1CCC2C3=CC=C4CC(O)CCC4(C)C3CCC21C (centres undefined),inactive
6,Cn1cc(C2=C(c3c4n(c5ccccc35)CCC(CN)C4)C(=O)NC2=O)c2ccccc21 (centres undefined),5.39 µM (active)
7,c1ccc2c(-c3cnn4cc(-c5ccc(N6CCNCC6)cc5)cnc34)ccnc2c1,4.68 µM (active)
8,CCN(CC)CCCCNc1ncc2cc(-c3cc(OC)cc(OC)c3)c(NC(=O)NC(C)(C)C)nc2n1,8.33 µM (active)
9,CN1C(C(=O)Nc2ccccn2)=C(O)c2sc(Cl)cc2S1(=O)=O,inactive
10,CS(=O)(=O)OCCCCOS(C)(=O)=O,inactive
11,OC(c1cc(C(F)(F)F)nc2c(C(F)(F)F)cccc12)C1CCCCN1 (centres undefined),23.5 µM (active)
12,Cc1ccc(O)c(C(CCN(C(C)C)C(C)C)c2ccccc2)c1 (centres undefined),inactive
13,S=c1nc[nH]c2nc[nH]c12,16.6 µM (active)
14,CC#CCn1c(N2CCC[C@@H](N)C2)nc2c1c(=O)n(Cc1nc(C)c3ccccc3n1)c(=O)n2C,inactive
15,CN[C@@H]1CN(c2ccc3c(=O)c(C(=O)O)cn(-c4nccs4)c3n2)C[C@@H]1OC,1.15 µM (active)
16,O=C1NC(O)CCN1[C@@H]1O[C@H](CO)[C@H](O)[C@H]1O (some centres undefined),inactive
17,C[C@](Cc1c[nH]c2ccccc12)(NC(=O)OC1C2CC3CC(C2)CC1C3)C(=O)NC[C@H](NC(=O)CCC(=O)O)c1ccccc1 (some centres undefined),inactive
18,C[C@@H](CN1CC(=O)NC(=O)C1)N1CC(=O)NC(=O)C1,inactive
19,C[C@]12C=CC(=O)C=C1CC[C@@H]1[C@@H]2C(=O)C[C@@]2(C)[C@H]1CC[C@]2(O)C(=O)CO,inactive
20,Cc1ccc(C(=O)Nc2cccc(C(F)(F)F)c2)cc1Nc1nc(-c2cccnc2)nc2c1cnn2C,9.34 µM (active)

# Assay: BET inhibitor-based combinations targeting novel dependencies in MECOM-rearranged (r) AML: UCSD-AML1 cell line (AID 2202235); also: nearly all actives have a fitted effect of over 40% in size
# Conditions: UCSD-AML1 AML cells viability, CellTiter-Glo, 48 h; series mostly up to 46 µM
# In short: as §1
Structure (SMILES),Potency,viability (% of control)
Cc1cn([C@@H]2C[C@@H](O)[C@H](CO)O2)c(=O)[nH]c1=O,inactive,
Nc1nc2c(c(=O)[nH]1)N(C=O)[C@H](CNc1ccc(C(=O)N[C@@H](CCC(=O)O)C(=O)O)cc1)CN2,inactive,
O=C(O)C(O)Cc1ccc(O)c(O)c1 (centres undefined),inactive,
CNC(=O)Nc1ccc(-c2nc(N3CC4CCC(C3)O4)c3cnn(C4CCC5(CC4)OCCO5)c3n2)cc1,29.5 nM (active),
Cc1cccc(-c2nn(C(=S)Nc3ccccc3)cc2-c2ccnc3ccccc23)n1,inactive,
CO[C@@H]1[C@@H](OC(N)=O)[C@@H](O)[C@H](Oc2ccc3c(O)c(NC(=O)c4ccc(O)c(CC=C(C)C)c4)c(=O)oc3c2C)OC1(C)C,inactive,
CCN1CCN(CC(=O)Nc2ccc(-c3cccc4c(=O)cc(N5CCOCC5)oc34)c3sc4ccccc4c23)CC1,2570 nM (active),
COc1cccc2c1C(=O)c1c(O)c3c(c(O)c1C2=O)C[C@@](O)(C(=O)CO)C[C@@H]3O[C@H]1C[C@H](N)[C@H](O)[C@H](C)O1,93.4 nM (active),
Cn1cc(C2=C(c3c4n(c5ccccc35)CCC(CN)C4)C(=O)NC2=O)c2ccccc21 (centres undefined),,97.4% [at 8.46 µM]
COCCCN1CCC(NC(=O)c2cc(Cl)c(N)c3c2OCC3)CC1,inactive,
CC(C)(F)C[C@H](N[C@@H](c1ccc(-c2ccc(S(C)(=O)=O)cc2)cc1)C(F)(F)F)C(=O)NC1(C#N)CC1,inactive,
COc1cc(OC)c(C(=O)CCCN2CCCC2)c(OC)c1,inactive,
S=c1nc[nH]c2nc[nH]c12,3720 nM (active),
CC[C@@H]1C(=O)N(C)c2cnc(Nc3ccc(C(=O)NC4CCN(C)CC4)cc3OC)nc2N1C1CCCC1,105 nM (active),
O=C(Nc1cc(Cl)cc2c1[nH]c1cnccc12)c1cccnc1,inactive,
O=C(O)[C@@H](c1ccc(OCc2ccc3ccccc3n2)cc1)C1CCCC1,inactive,
COc1ccc(C=Cc2cc(OC)c(OC)c(OC)c2)cc1NC(=O)[C@H](N)CO,372 nM (active),
C[C@@H](Oc1cc(-n2cnc3ccc(CN4CCN(C)CC4)cc32)sc1C(N)=O)c1ccccc1C(F)(F)F,118 nM (active),
C[C@@H]1C[C@H]2[C@@H]3CCC4=CC(=O)C=C[C@]4(C)[C@@]3(F)[C@@H](O)C[C@]2(C)[C@@]1(O)C(=O)CO,inactive,
CC1=C(C)C(=O)C(C(CCCCCC(=O)O)c2ccccc2)=C(C)C1=O (centres undefined),inactive,
COc1cc([C@@H]2c3cc4c(cc3[C@H](O)[C@H]3COC(=O)[C@H]23)OCO4)cc(OC)c1OC,41.7 nM (active),
COc1ccc(-n2c(C)c([N+](=O)[O-])c3ccc(O)cc32)cc1,inactive,

# Assay: BET inhibitor-based combinations targeting novel dependencies in MECOM-rearranged (r) AML: AML-191 cell line (AID 2202236; also: nearly all actives have a fitted effect of over 35% in size)
# Conditions: AML-191 viability, CellTiter-Glo luminescence, 48 h; series mostly up to 46 µM
# In short: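 Here, 11-point titrations of each agent were applied to 500 seeded cells and incubated 48 hr; CellTiter-Glo signal, scaled against DMSO and empty wells, was integrated as AUC, then Z-scored within the individual line.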
row,Structure (SMILES),Potency
1,COc1cc(NC(=O)c2ccc(-c3ccc(Cl)cc3)o2)cc(OC)c1,inactive
2,Cc1cn([C@@H]2C[C@@H](O)[C@H](CO)O2)c(=O)[nH]c1=O,inactive
3,Nc1nc2c(c(=O)[nH]1)N(C=O)[C@H](CNc1ccc(C(=O)N[C@@H](CCC(=O)O)C(=O)O)cc1)CN2,inactive
4,OC[C@@H](O)[C@@H](O)[C@H](O)[C@@H](O)CO,inactive
5,O=C(O)C(O)Cc1ccc(O)c(O)c1 (centres undefined),inactive
6,Cc1cccc(-c2nn(C(=S)Nc3ccccc3)cc2-c2ccnc3ccccc23)n1,inactive
7,C1CCC(C(CC2CCCCN2)C2CCCCC2)CC1 (centres undefined),9.34 µM (active)
8,CC(C)C(C)C=CC(C)C1CCC2C3=CC=C4CC(O)CCC4(C)C3CCC21C (centres undefined),inactive
9,CO[C@@H]1[C@@H](OC(N)=O)[C@@H](O)[C@H](Oc2ccc3c(O)c(NC(=O)c4ccc(O)c(CC=C(C)C)c4)c(=O)oc3c2C)OC1(C)C,inactive
10,CCN1CCN(CC(=O)Nc2ccc(-c3cccc4c(=O)cc(N5CCOCC5)oc34)c3sc4ccccc4c23)CC1,5.74 µM (active)
11,COc1cccc2c1C(=O)c1c(O)c3c(c(O)c1C2=O)C[C@@](O)(C(=O)CO)C[C@@H]3O[C@H]1C[C@H](N)[C@H](O)[C@H](C)O1,0.186 µM (active)
12,COCCCN1CCC(NC(=O)c2cc(Cl)c(N)c3c2OCC3)CC1,inactive
13,CC(C)(F)C[C@H](N[C@@H](c1ccc(-c2ccc(S(C)(=O)=O)cc2)cc1)C(F)(F)F)C(=O)NC1(C#N)CC1,inactive
14,CCN(CC)CCCCNc1ncc2cc(-c3cc(OC)cc(OC)c3)c(NC(=O)NC(C)(C)C)nc2n1,18.6 µM (active)
15,CN1C(C(=O)Nc2ccccn2)=C(O)c2sc(Cl)cc2S1(=O)=O,inactive
16,CS(=O)(=O)OCCCCOS(C)(=O)=O,inactive

row,Structure (SMILES),Potency
1,OC(c1cc(C(F)(F)F)nc2c(C(F)(F)F)cccc12)C1CCCCN1 (centres undefined),23.5 µM (active)
2,COc1cc(OC)c(C(=O)CCCN2CCCC2)c(OC)c1,inactive
3,CC#CCn1c(N2CCC[C@@H](N)C2)nc2c1c(=O)n(Cc1nc(C)c3ccccc3n1)c(=O)n2C,inactive
4,CN[C@@H]1CN(c2ccc3c(=O)c(C(=O)O)cn(-c4nccs4)c3n2)C[C@@H]1OC,1.82 µM (active)
5,O=C1NC(O)CCN1[C@@H]1O[C@H](CO)[C@H](O)[C@H]1O (some centres undefined),inactive
6,CC[C@@H]1C(=O)N(C)c2cnc(Nc3ccc(C(=O)NC4CCN(C)CC4)cc3OC)nc2N1C1CCCC1,0.166 µM (active)
7,O=C(Nc1cc(Cl)cc2c1[nH]c1cnccc12)c1cccnc1,inactive
8,O=C(O)[C@@H](c1ccc(OCc2ccc3ccccc3n2)cc1)C1CCCC1,inactive
9,COc1ccc(C=Cc2cc(OC)c(OC)c(OC)c2)cc1NC(=O)[C@H](N)CO,0.332 µM (active)
10,C[C@@H](CN1CC(=O)NC(=O)C1)N1CC(=O)NC(=O)C1,13.2 µM (active)
11,C[C@@H](Oc1cc(-n2cnc3ccc(CN4CCN(C)CC4)cc32)sc1C(N)=O)c1ccccc1C(F)(F)F,0.0934 µM (active)
12,CC1=C(C)C(=O)C(C(CCCCCC(=O)O)c2ccccc2)=C(C)C1=O (centres undefined),inactive
13,C[C@]12C=CC(=O)C=C1CC[C@@H]1[C@@H]2C(=O)C[C@@]2(C)[C@H]1CC[C@]2(O)C(=O)CO,inactive
14,Cc1ccc(C(=O)Nc2cccc(C(F)(F)F)c2)cc1Nc1nc(-c2cccnc2)nc2c1cnn2C,8.33 µM (active)
15,COc1cc([C@@H]2c3cc4c(cc3[C@H](O)[C@H]3COC(=O)[C@H]23)OCO4)cc(OC)c1OC,0.0372 µM (active)
16,COc1ccc(-n2c(C)c([N+](=O)[O-])c3ccc(O)cc32)cc1,6.61 µM (active)
